VP16 counter: VP16 counterscreen qHTS for inhibitors of ROR gamma transcriptional activity | Drosophila S2 Gal4-VP16 UAS-luciferase, luminescence, 20 h | Potency, µM (series often up to 53.6 µM), actives largely listed as inhibitors | 3.5% of 310,000 active;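 note: Gal4-VP16 expression switched on by copper sulfate through the metallothionein promoter; nearly all actives have a fitted effect of over 50% in size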
B2AR arrestin: qHTS assay of beta-arrestin-biased ligands of beta2-adrenergic receptor. Beta-2 adrenergic receptor (Homo sapiens), P07550. beta-arrestin recruitment to beta2AR, cell-based reporter. Potency, µM (titrated, usually from 46.1 µM), hits mostly activators. 0.02% of 330,000 active. AID 492947, 2010; note: nearly all actives have a fitted effect of over 65% in size
Target sequence (P07550 whole entry, looked up): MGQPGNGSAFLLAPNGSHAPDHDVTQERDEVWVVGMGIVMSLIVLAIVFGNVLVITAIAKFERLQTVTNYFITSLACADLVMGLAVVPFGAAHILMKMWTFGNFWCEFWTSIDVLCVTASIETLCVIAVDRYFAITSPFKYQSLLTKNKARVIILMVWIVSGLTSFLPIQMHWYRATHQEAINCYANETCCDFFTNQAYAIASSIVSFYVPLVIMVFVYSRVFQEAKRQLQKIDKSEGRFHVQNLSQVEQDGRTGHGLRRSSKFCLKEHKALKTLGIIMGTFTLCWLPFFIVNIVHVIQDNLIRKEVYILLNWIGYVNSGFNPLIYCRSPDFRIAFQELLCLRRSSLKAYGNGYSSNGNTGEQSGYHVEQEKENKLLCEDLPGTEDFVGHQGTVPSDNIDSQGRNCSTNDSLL
RORgamma inh: qHTS for inhibitors of ROR gamma transcriptional activity. Nuclear receptor ROR-gamma (Mus musculus), P51450. 5.4% of 310,000 active. Drosophila S2 Gal4-RORgamma UAS-luciferase reporter, 20 h. Potency, µM (highest dose often 53.6 µM), most hits filed as inhibitors; note: nearly all actives have a fitted effect of over 60% in size
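Luminescence from a UAS-regulated Photinus luciferase reporter in stably transfected Drosophila Schneider cells is measured; decreased signal marks ROR gamma inhibition. Fusion expression is induced by 700 uM copper sulfate for 20 hr.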
NPSR antagonist: qHTS Assay for Antagonists of the Neuropeptide S Receptor: cAMP Signal Transduction | 1% of 220,000 active | CHO-NPSR cells, cAMP TR-FRET, antagonist mode | Potency, µM (series often up to 38.3 µM), usual class: inhibitors | Q6W5P4; note: nearly all actives have a fitted effect of over 50% in size
Of the large screens only hits and unclear results are named; the others gave an inactive call. Only some compounds are listed: those with a hit (about 5.7% of all), similar ones and a draw of the others. Calls come from the whole dose curve; as a rule, active = well fitted curve in the direction sought with a large enough effect; inconclusive = small, poorly fitted or top-dose-only effect, or another doubt; inactive = no such curve, though single readings can be large; an effect the other way counts as inactive or inconclusive.

Fc1ccc(CN2CCCN(C(=S)Nc3ccc(F)cc3)CC2)cc1	none
Cc1ncoc1C(=O)N1CCCC(N2CCN(c3ccccc3F)CC2)C1 (stereo not drawn)	none (no result: NPSR antagonist)
Cc1ncc(CO)c(/C=N/NC(=O)c2ccc(O)cc2)c1O	VP16 counter inconclusive, RORgamma inh 10µM
O=C(CSc1nc2ncccc2[nH]1)c1cccc([N+](=O)[O-])c1	VP16 counter inconclusive, RORgamma inh inconclusive
O=C(O)c1ccc(N/N=C/c2ccc(-c3ccccc3)cc2)cc1	none
CCCNC(=S)NNC(=O)c1cccs1	none
Cc1ccc(OCC(=O)N/N=C/c2cn(Cc3ccccc3)c3ccccc23)cc1	VP16 counter 7.1µM, RORgamma inh 5µM
CCC(CC)c1nnc(NC(=O)c2ccc([N+](=O)[O-])cc2)s1	VP16 counter inconclusive
O=C(NC(=S)NC1CC1)c1cccnc1	VP16 counter inconclusive, RORgamma inh 5.6µM
O=C1CCC[C@H]2OC12[C@@H](O)CCc1ccccc1 (stereo partly drawn)	none (no result: B2AR arrestin, NPSR antagonist)
O=C(NC(=S)Nc1ccccn1)c1cncc(Br)c1	VP16 counter 7.9µM, RORgamma inh 7.9µM
COc1ccc(C(=O)NNC(=S)NC2CCCCC2)cc1OC	VP16 counter inconclusive, RORgamma inh 7.9µM
Cc1cccnc1NC(=S)NC(=O)c1cncc(Br)c1	VP16 counter inconclusive, RORgamma inh 5µM
Cc1ccc(NNC(N)=S)cc1Cl	VP16 counter 5.01µM, RORgamma inh inconclusive
Cc1cc(N/N=C/c2ccccc2F)nc(NCc2ccccc2)n1	none
C=CCn1c(COc2ccccc2)nnc1SC(C)C(=O)N/N=C/c1cc(Cl)ccc1O (stereo not drawn)	VP16 counter inconclusive, RORgamma inh 13µM
Cc1cc(C)c(O)c(-c2cc(C(=O)Nc3ccc(S(=O)(=O)N4CCOCC4)cc3)[nH]n2)c1	VP16 counter inconclusive, RORgamma inh inconclusive, NPSR antagonist 13µM
CCOC(=O)/C(C#N)=N/Nc1c(C)n(C)n(-c2ccccc2)c1=O	none
O=C(N/N=C/c1ccccn1)c1cccc(S(=O)(=O)Nc2ccccc2Cl)c1	VP16 counter inconclusive, RORgamma inh 20µM
CN1/C(=C\C(=O)c2cncc(Br)c2)C(C)(C)c2ccccc21	VP16 counter 11.2µM
CCn1nc(C)c(/C=N/NC(=S)Nc2ccc(Cl)cc2Cl)c1C	VP16 counter 6.3µM, RORgamma inh 1.8µM
O=[N+]([O-])c1ccccc1/C=N/Nc1nccnc1Cl	none
O=C(O)c1ccc2c(c1)C(=O)N([C@H](Cc1ccc(-c3ccccc3)cc1)C(=O)O)C2=O	none (no result: NPSR antagonist)
Cc1cc(CN(C)C(=O)c2ccc(OC3CCN(CCc4ccccc4)CC3)cc2)on1	none (no result: NPSR antagonist)
Oc1ccc(C23CCCC2C2(CCCC2)c2ccc(O)cc2O3)c(O)c1 (stereo not drawn)	none (no result: VP16 counter, RORgamma inh, NPSR antagonist)
O=C(Nc1nc(-c2ccc(F)c(F)c2)cs1)c1cnccn1	none
C[N+](C)(CCCOc1ccccc1)c1ccccc1	none (no result: B2AR arrestin, NPSR antagonist)
CC[C@H](C)[C@H](NC(=O)[C@@H](NC(=O)[C@@H](CC(=O)NO)Cc1ccccc1)[C@@H](C)CC)C(=O)O	none (no result: B2AR arrestin, NPSR antagonist)
CN1CCc2c(sc(NC(=O)c3cc4cc([N+](=O)[O-])ccc4s3)c2C(N)=O)C1	VP16 counter 3.2µM, RORgamma inh 5.6µM
C/C(=N\NC(=O)c1ccoc1C)c1ccc(Br)s1	VP16 counter 11.2µM, RORgamma inh 6.31µM (no result: NPSR antagonist)
COc1ccc(C(=O)NN/C(C)=C/C(=O)c2ccccc2)cc1	VP16 counter 5.01µM, RORgamma inh 6.31µM (no result: NPSR antagonist)
CCCCn1c(=N)n(CC(=O)C(C)(C)C)c2ccccc21	VP16 counter inconclusive, RORgamma inh 5.01µM
COc1ccccc1/C=C(\C#N)C(=O)c1cccn1C	none (no result: NPSR antagonist)
CCCCCCC1CC(CCc2nc(=S)[nH][nH]2)C(=O)O1 (stereo not drawn)	none
O=C(O)c1cc(-c2c[nH]c3ccccc23)nc2cc3ccccc3cc12	RORgamma inh 5µM
CCC(=O)N(C)CCc1cc2c(c(OC)c1/C=N/NC(=O)c1ccc(Br)cc1)OCO2	VP16 counter inconclusive
Cc1cccc(CC(=O)N2CCCC2)c1	none (no result: VP16 counter, RORgamma inh, NPSR antagonist)
CCCC[C@]12Cc3ccccc3C(O1)c1c(cc(-c3ccccc3)oc1=O)O2	VP16 counter inconclusive (no result: NPSR antagonist)
Cc1cc2cc(CNC(=S)NC3CCCCC3)ccc2[nH]1	VP16 counter inconclusive, RORgamma inh 14µM
Cc1c(Cl)cccc1NC(=S)NCc1cccs1	VP16 counter 7.1µM, RORgamma inh 4.5µM
N#CCCN1CCN(Cc2cc(-c3ccccc3)ccc2O)CC1	none
CC(C)CNC(=S)NC(=O)c1ccc([N+](=O)[O-])cc1	VP16 counter 14µM, RORgamma inh 4.5µM
COc1ccc(-c2[nH]ncc2CN2CCCC(C(=O)c3cccc(OC)c3)C2)cc1 (stereo not drawn)	none
COc1ccc(-n2c(=S)[nH]c3cc(C(=O)NCc4ccccc4)ccc3c2=O)c(OC)c1	VP16 counter inconclusive, RORgamma inh 20µM (no result: NPSR antagonist)
CC(/C=C/c1ccccc1)=N/NC(=O)c1nc2nc(C)cc(C)n2n1	RORgamma inh inconclusive
O=C(CCCCCNC(=S)Nc1ccc(Cl)cc1)C[N+](=O)[O-]	none
C/C(=N\NC(=O)c1cccc2ccccc12)c1cccs1	none (no result: NPSR antagonist)
Cc1onc(-c2ccccc2)c1-c1n[nH]c(=S)n1-c1ccccc1Cl	VP16 counter 16µM, RORgamma inh 4.5µM
NNc1nc(-c2ccccc2)c2cc(Cl)ccc2n1	RORgamma inh 12.6µM
COc1ccc(S(=O)(=O)Nc2ccc(F)c(Cl)c2)cc1OC	VP16 counter 7.08µM, NPSR antagonist inconclusive
CC(C)(C)C(=O)Nc1ccc(NC(=O)c2ccco2)nc1	VP16 counter 0.562µM, RORgamma inh 0.199µM (no result: NPSR antagonist)
COc1cc(C(=O)NN2C(=O)NC3(CCC(C)CC3)C2=O)ccc1OC(F)F (stereo not drawn)	none (no result: VP16 counter, RORgamma inh, NPSR antagonist)
C=C(C)CNC(=S)N1CCN(C(c2ccccc2)c2ccccc2)CC1	VP16 counter inconclusive, RORgamma inh inconclusive
CSCCCc1cn([C@@H](CO)C(=O)NCCCCCCCCCCC(=O)N2CCNCC2)nn1	none (no result: VP16 counter, RORgamma inh, NPSR antagonist)
Cc1ccc(-n2c(-c3ccco3)n[nH]c2=S)cc1	VP16 counter inconclusive, RORgamma inh 11µM
O=C1/C(=C/C=C/c2ccccc2)Oc2c1ccc(O)c2CN1CCN(CCO)CC1	none
CC(C)NC(=O)NC(=O)COC(=O)C1(C)CC1(Cl)Cl (stereo not drawn)	none
C/C(CC(=O)N1CCN(C=O)CC1)=N\NC(=O)c1cccc([N+](=O)[O-])c1	none
CC1(C)OC(=O)C(=Cc2ccc(-c3ccc(Cl)c(C(=O)O)c3)o2)C(=O)O1	none
Cc1ccc2c(c1)c1c3n2CCN=C3CCC1	VP16 counter inconclusive, RORgamma inh 11µM

Bioassay records from PubChem BioAssay.
